From PubChem
UGM FP inh = blocks M. tuberculosis UGM enzyme; 320,000 compounds, 0.06% hits; purified UGM, fluorescence polarization probe displacement; inhibition, % at 10 µM; P9WIQ1; in the data active = inhibition above about 10%, passing the limit was not always enough
Target sequence (P9WIQ1 whole entry, looked up): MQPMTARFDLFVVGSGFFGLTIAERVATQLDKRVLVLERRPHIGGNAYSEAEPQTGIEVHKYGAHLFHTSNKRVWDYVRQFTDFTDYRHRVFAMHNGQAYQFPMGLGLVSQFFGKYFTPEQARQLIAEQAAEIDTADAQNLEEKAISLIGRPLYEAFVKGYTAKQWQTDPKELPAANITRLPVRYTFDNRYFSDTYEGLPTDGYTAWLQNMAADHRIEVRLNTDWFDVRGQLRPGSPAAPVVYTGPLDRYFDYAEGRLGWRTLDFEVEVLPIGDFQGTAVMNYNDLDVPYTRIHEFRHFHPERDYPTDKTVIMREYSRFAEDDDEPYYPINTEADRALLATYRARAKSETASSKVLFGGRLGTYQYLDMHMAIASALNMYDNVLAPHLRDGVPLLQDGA
Rv3671c inh = inhibits the M. tuberculosis serine protease Rv3671c. inhibition, % at 5.96 µM. 320,000 compounds, 0.048% hits. P9WHR9. AID 2606; in the data active = inhibition above about 38%;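 also: extracellular domain of Rv3671c used as enzyme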
Mtb hypoxia rep = inhibitors of hypoxia-regulated fluorescent reporter in Mycobacterium tuberculosis; 300,000 compounds, 0.1% hits; M. tuberculosis hypoxia-regulated fluorescent reporter, fluorescence; fluorescence inhibition, % (no concentration beside the values); AID 1159583; in the data active = fluorescence inhibition mostly above about 23%, no sharp cut-off; inactive = mostly below about 17%
VHR inh abs = blocks human VHR1 dual specificity phosphatase; P51452; recombinant VHR phosphatase, pNPP absorbance; inhibition, % at 13.3 µM; 290,000 compounds, 0.52% hits; AID 1654; in the data active = inhibition above about 50%
Target sequence (P51452 whole entry, looked up): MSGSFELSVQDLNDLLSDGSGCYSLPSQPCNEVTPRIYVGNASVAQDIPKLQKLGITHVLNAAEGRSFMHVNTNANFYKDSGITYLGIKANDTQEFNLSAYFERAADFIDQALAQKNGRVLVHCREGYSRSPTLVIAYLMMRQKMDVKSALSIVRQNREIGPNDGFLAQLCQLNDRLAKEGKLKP
Mtb betalactam = beta-lactam sensitization of Mtb H37Rv; M. tuberculosis H37Rv growth with meropenem, percent inhibition; inhibition, % at 25 µM; 330,000 compounds, 0.27% hits; call rule not given here;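 also: growth measured after seven days incubation then overnight dye step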
A number is an active result; 0 = inactive; - = no result shown. Most compounds without a hit are left out; they make up all but 0.59% or so of the library.

SMILES | UGM FP inh | Rv3671c inh | Mtb hypoxia rep | VHR inh abs | Mtb betalactam
COc1cc2[nH]c3c(N4CCN(c5ccc(Cl)cc5)CC4)ncnc3c2cc1OC | 0 | 38 | 0 | 0 | 0
COc1ccccc1CN1CCNC(=O)C1CC(=O)NCCCn1cccn1 (stereo unspecified) | 0 | 0 | 0 | 0 | 0
Cc1[nH]n(-c2ccc([N+](=O)[O-])cc2)c(=O)c1C=NCCc1c[nH]c2ccccc12 | 0 | 0 | 0 | 55 | 0
O=C(O)Cn1c(-c2ccccc2)nc2ccccc21 | 0 | 0 | - | 51 | 0
COc1ccc(-c2c(C)n([O-])c3c([n+]2=O)CCCC3)cc1 | 0 | 0 | 0 | 51.5 | 0
[O-][n+]1c2ccccc2c2n1CCN1CCOC21c1ccc(Cl)cc1 (stereo unspecified) | 0 | 0 | 66 | - | 0
COC(=O)c1nc(N)sc1-c1ccccc1 | 0 | 0 | - | 0 | 0
O=C(COC(=O)c1cc(=O)c2ccccc2o1)NC1CCCCC1 | 0 | 0 | 0 | 0 | 0
CCOc1ccc(CCNC(=O)C2CCCN(S(C)(=O)=O)C2)cc1OCC (stereo unspecified) | 0 | 0 | 0 | 0 | 0
CC(C)N=C1SC(CC(=O)Nc2ccccc2)C(=O)N1C(C)C (stereo unspecified) | 0 | 0 | 0 | 0 | 0
COc1ccccc1CCNC1CCC(C(C)(C)C)CC1 (stereo unspecified) | 0 | 0 | 0 | 0 | 0
Cn1cc(/C=C/c2cc[n+](C)cc2)c2cc(F)ccc21 | 0 | 0 | 0 | 0 | 0
CC(C)[C@H](NC(=O)OCc1ccccc1)C(=O)OCC(=O)NCCc1ccccc1 | 0 | 0 | 0 | 0 | 0
COc1ccc(N(CC(=O)NC2CCCCC2C)S(=O)(=O)c2c(C)nn(C)c2C)cc1 (stereo unspecified) | 0 | 0 | 0 | 0 | 0
CC(C)NC(=O)c1ccccc1NS(=O)(=O)c1ccc(Br)s1 | - | - | 0 | 0 | -
CS(=O)(=O)c1ccc(-n2nnc3ccccc32)c([N+](=O)[O-])c1 | 0 | 0 | 0 | 0 | 0
O=C1NN(c2ccccc2)C(=O)/C1=C/c1ccc(Sc2cccc3ccccc23)o1 | 0 | 0 | 0 | 51 | 0
Nc1c(C(=O)c2ccccc2)sc(Nc2ccccc2)c1S(=O)(=O)c1ccccc1 | 0 | 0 | 0 | 0 | 0
Cc1cc(C)n(-c2cc(C(=O)O)cc(C(=O)O)c2)n1 | 0 | 0 | 0 | 53.0 | 0
COc1cccc(OCc2cc(C(=O)N(C)Cc3nc4ccccc4[nH]3)no2)c1 | 0 | 0 | 0 | 51 | 0
OCCN(Cc1ccccc1)c1ncnc2sccc12 | 0 | 0 | 0 | 51.1 | 0
CCN(CC)S(=O)(=O)c1ccc(Cl)c(NC(=O)COC(=O)c2ccc(O)cc2)c1 | 0 | 0 | 0 | 0 | 0
O=C(COC(=O)c1cccnc1)Nc1ccccc1 | 0 | 0 | - | 57.3 | 0
C=CCn1c(CNC(=O)c2ccccc2F)nnc1SCc1nc2ccccc2c(=O)[nH]1 | 0 | 0 | 0 | 51.9 | 0
Cc1cc(C)c(Nc2cc(S(=O)(=O)O)c(N)c3c2C(=O)c2ccccc2C3=O)c(C)c1 | 0 | 44 | 0 | 0 | 0
SMILES | UGM FP inh | Rv3671c inh | Mtb hypoxia rep | VHR inh abs | Mtb betalactam
O=C(Nc1ccc(F)cc1)C1CC(=O)n2c(nc3ccccc32)N1 (stereo unspecified) | 0 | 0 | - | 0 | 0
CCn1c(=O)n(CC)c2cc(N3CCCC3)c(NC(=O)c3ccccc3OC)cc21 | 0 | 0 | 0 | 52 | 0
CSc1ccc(CNCc2ccc3c(c2)OCO3)cc1 | 0 | 0 | 0 | 55 | 0
O=C(NC(Cc1ccccc1)C(=O)O)OCC1c2ccccc2-c2ccccc21 (stereo unspecified) | 0 | 0 | 0 | 53 | 0
COc1ccc(CN2CCN(Cc3ccc4cc(F)ccc4n3)CC2CCO)c(C)c1C (stereo unspecified) | 0 | 0 | 0 | 51 | 0
O=C(Cc1ccccc1)NC(c1ccco1)c1c(O)ccc2ccccc12 (stereo unspecified) | 0 | 0 | 0 | 0 | 0
COc1cc(-c2cc(C(=O)O)c3cc4c(cc3n2)OCCO4)cc(OC)c1OC | 0 | 0 | 0 | 0 | 0
CCOC(=O)c1c(C)c(C(=O)NCC2CCCO2)c(C)n1C (stereo unspecified) | 0 | 0 | 0 | 0 | 0
Cc1ccccc1N(C(=O)Cc1ccsc1)C(C(=O)NC1CCCCC1)c1ccc(F)cc1 (stereo unspecified) | 0 | 0 | 0 | 56 | 0
O=C(Cc1ccccc1[N+](=O)[O-])Nc1ccc2c(c1)OCO2 | 0 | 0 | 0 | 0 | 0
CN(C)C(CNC(=O)c1ccc(Cl)c(S(=O)(=O)N2CCCCCC2)c1)c1ccccc1 (stereo unspecified) | 0 | 0 | 0 | - | 0
CCOCCCNC(=S)N(CCO)Cc1cc2cc3c(cc2[nH]c1=O)OCCO3 | 0 | 0 | 0 | 50 | 0
CC(C)N(C(=O)Cn1c(SCC(=O)NC2CC2)nc2ccccc21)C(C)C | 0 | 0 | 0 | 0 | 0
COc1ccc(COC(=O)Nc2c(SC)nsc2SC)cc1 | 0 | 0 | 0 | 0 | 0
COC(=O)c1[nH]c2ccccc2c1CN1CCOCC1 | 0 | 0 | 0 | 56 | 0
COc1ccc(Br)cc1S(=O)(=O)NCCN1CCOCC1 | 0 | 0 | 0 | 57 | 0
CCOc1ccc(C2=Nn3c(nnc3-c3cccnc3)SC2)cc1 | 0 | 0 | 0 | 57 | 0
COc1cccc(CNC(=O)c2ccc(CS(=O)(=O)Cc3ccccc3C)o2)c1 | 0 | 0 | 0 | 57.7 | 0
COc1ccc(NC(=O)CN2CCN(C3c4ccccc4-c4ccccc43)CC2)c(OC)c1 | 0 | 0 | - | 0 | -
COc1cc(-c2cc(C(=O)Nc3c(Cl)cc(Cl)cc3Cl)c3ccccc3n2)cc(OC)c1OC | 0 | 0 | 0 | 0 | 0
CC1CCN(c2ccc3c(c2)S(=O)(=O)c2cccc(C(=O)NCc4ccc(F)cc4)c2C3=O)CC1 | 0 | 0 | 0 | - | 0
CCCCCN(C(=O)CCC(=O)OCC(=O)N1CCCCC1CC)c1c(N)n(CCCC)c(=O)[nH]c1=O (stereo unspecified) | - | - | 0 | - | -
O=C(Nc1cccc(Cl)c1)c1ccc(=O)[nH]n1 | 0 | 0 | 0 | 0 | 0
O=C(Nc1ccccc1OC(F)F)c1ccc(F)cc1 | 0 | 0 | 0 | 0 | 0
CC1(C)NC(=O)N(CCCOc2ccccc2Br)C1=O | 0 | 0 | - | 51 | 0
SMILES | UGM FP inh | Rv3671c inh | Mtb hypoxia rep | VHR inh abs | Mtb betalactam
O=C(COC(=O)CSc1ccc([N+](=O)[O-])cc1)NCc1cccs1 | 0 | 0 | 0 | - | 0
COc1cc(C=NNC(=O)CCc2ccccc2)ccc1O | - | - | 0 | - | -
C=CCn1c(CCNC(=O)c2ccccc2F)nnc1SCc1nc2ccccc2c(=O)[nH]1 | 0 | 0 | 0 | 0 | 0
Cc1c(C(=O)NC2CCOC2)oc2c(F)cccc12 (stereo unspecified) | 0 | 0 | 0 | 52.7 | 0
Cc1cc(=O)[nH]c(N2CCCNCC2)n1 | 0 | 0 | 0 | 54 | 0
COc1cc(C=NNC(=O)c2cc3ccccc3[nH]2)ccc1O | - | - | 0 | - | -
O=C(COC(=O)C1COc2ccccc2O1)Nc1cccc(Cl)c1 (stereo unspecified) | 0 | 0 | 0 | - | 0
C/C(CC(=O)NCc1ccco1)=N\NC(=O)c1ccc(Cl)cc1Cl | 0 | 0 | - | 52.0 | 0
COc1ccc(CCNC(=O)c2sc(=S)n(C)c2N)cc1 | 0 | 0 | - | 0 | 0
CC1CCCN(S(=O)(=O)c2ccc(S(=O)(=O)N3CCCN(Cc4ccccc4)C3)cc2)C1 (stereo unspecified) | - | - | 0 | 52 | -
